Source: PubChem BioAssay (NCATS)
A number with no mark means an inactive call. Results filed as inconclusive are left out. Active and inactive are the calls of the source. Unless noted, calls follow the shape of the dose curve; as a rule, active = well fitted curve in either direction with a large enough effect (not every such curve was filed as active); inconclusive = small, poorly fitted or top-dose-only effect, or another doubt; inactive = flat fitted curve, though single readings scatter.

Columns and labels:
[1] = target: Lysosomal acid glucosylceramidase (Homo sapiens) (UniProt P04062); assay: Glucocerebrosidase-p2 (AID 348; in the data active = potency below about 10 µM; also: potency is read from the fitted curve at half-maximal effect); details: purified GBA, blue fluorogenic substrate, 40 min
Chain of Lysosomal acid glucosylceramidase (Homo sapiens) (P04062 whole entry, looked up): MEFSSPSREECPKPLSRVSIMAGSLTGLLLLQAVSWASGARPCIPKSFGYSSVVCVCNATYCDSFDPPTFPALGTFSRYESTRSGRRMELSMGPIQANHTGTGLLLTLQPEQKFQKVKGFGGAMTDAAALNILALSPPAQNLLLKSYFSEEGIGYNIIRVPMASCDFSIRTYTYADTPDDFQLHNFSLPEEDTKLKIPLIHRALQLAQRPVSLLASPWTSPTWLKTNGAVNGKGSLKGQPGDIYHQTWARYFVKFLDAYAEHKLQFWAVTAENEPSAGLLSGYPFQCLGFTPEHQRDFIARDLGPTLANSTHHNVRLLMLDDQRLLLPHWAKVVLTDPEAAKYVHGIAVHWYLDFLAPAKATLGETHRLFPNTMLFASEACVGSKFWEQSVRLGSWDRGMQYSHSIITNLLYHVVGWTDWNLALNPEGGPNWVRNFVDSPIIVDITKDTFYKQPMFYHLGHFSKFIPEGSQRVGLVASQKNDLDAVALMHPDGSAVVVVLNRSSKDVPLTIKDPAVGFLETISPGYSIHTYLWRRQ
How it was run: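 Normal human glucocerebrosidase (0.2 nM) with blue fluorogenic substrate (80 uM final) in citrate/phosphate pH 5.9 with 10mM sodium taurocholate, 0.01% tween-20; 40 min RT, NaOH/glycine stop; fluorescence Ex 365/Em 440; AC50 from a titration from 0.6 nM upwards.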

[2] = AP1 Signaling Pathway (AID 357); details: ME-180 AP-1-bla reporter, EGF-induced, beta-lactamase ratio, 5 h; at 7.69 µM (top of the series) unless noted; also: % is scaled to controls: 0 for no effect and ±100 for the full control effect
How it was run: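 Modulation of EGF-driven AP-1 transcription was assessed with a beta-lactamase reporter in ME-180 cells. Compound and EC50 EGF were co-incubated 5 hours at 37 °C before 2.5-hour CCF4 loading at room temperature and dual-emission reading.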

[3] = Stat Signaling Pathway (AID 446); details: ME-180 SIE beta-lactamase reporter, IL-6 stimulated, 5 h; at 7.69 µM (top of the series) unless noted;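 also: ME-180 cervical cancer cells given 40 pM IL-6 alongside compound; SIE-controlled beta-lactamase reporter measured as 460/530 nm FRET emission ratio; % is scaled to controls: 0 for no effect and ±100 for the full control effect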
How it was run: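 Compound effects on IL-6-induced STAT reporter activity were measured in ME-180 cells. After overnight culture, cells were co-treated with 40 pM IL-6 for 5 hrs before beta-lactamase substrate loading at room temperature.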

[4] = target: Glucocorticoid receptor (Homo sapiens) (UniProt P04150); assay: GR-GFP Redistribution (AID 450;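 active = compounds whose dose series gives a full or clear partial fitted curve of increased nuclear translocation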; also: potency is read from the fitted curve at half-maximal effect); details: U2OS GR-GFP nuclear translocation, laser cytometry, 2 h
Chain of Glucocorticoid receptor (Homo sapiens) (P04150 whole entry, looked up, the tested form may be a part): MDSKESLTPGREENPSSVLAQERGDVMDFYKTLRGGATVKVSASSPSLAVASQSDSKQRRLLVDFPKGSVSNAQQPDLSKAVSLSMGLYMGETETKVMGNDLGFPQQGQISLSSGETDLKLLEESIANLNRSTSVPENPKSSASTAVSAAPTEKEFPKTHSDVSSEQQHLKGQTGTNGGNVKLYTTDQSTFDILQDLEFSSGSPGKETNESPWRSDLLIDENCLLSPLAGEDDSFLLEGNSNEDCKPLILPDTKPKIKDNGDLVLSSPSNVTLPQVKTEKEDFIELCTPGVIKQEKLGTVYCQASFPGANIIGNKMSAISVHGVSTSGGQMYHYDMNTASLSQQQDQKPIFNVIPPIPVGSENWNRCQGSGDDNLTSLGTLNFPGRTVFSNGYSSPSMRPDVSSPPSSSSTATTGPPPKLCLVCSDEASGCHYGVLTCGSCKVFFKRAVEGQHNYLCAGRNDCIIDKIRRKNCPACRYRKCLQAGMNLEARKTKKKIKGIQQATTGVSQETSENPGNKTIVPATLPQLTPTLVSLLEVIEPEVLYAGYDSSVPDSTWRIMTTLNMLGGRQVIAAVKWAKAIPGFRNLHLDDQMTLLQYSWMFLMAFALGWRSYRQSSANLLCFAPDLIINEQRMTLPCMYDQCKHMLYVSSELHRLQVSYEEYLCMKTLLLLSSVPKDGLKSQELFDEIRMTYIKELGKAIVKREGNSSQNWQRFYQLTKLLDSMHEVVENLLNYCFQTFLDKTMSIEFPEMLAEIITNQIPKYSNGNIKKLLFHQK

[5] = target: Glucocorticoid receptor (Homo sapiens) (UniProt P04150); assay: GR-EFC Redistribution (AID 451; calls by dose curve; also: potency is read from the fitted curve at half-maximal effect); details: CHO-K1 GR-EFC translocation, beta-gal luminescence, 2 h
How it was run: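 CHO-K1 cells expressing nuclear EA and GR-ED fragments of b-gal; compounds titrated up to 46 uM final, 2 h at 37 C. GR nuclear translocation read as complemented b-gal luminescence after 1 h RT detection.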

[6] = target: Mitogen-activated protein kinase 10 (Mus musculus) (UniProt Q61831); assay: JNK3 AlphaScreen Assay (AID 530); details: JNK3 lysate, c-Jun phosphorylation; series mostly up to 11.4 µM;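 also: kinase came from lysate of stimulated human HepG2 cells; signal reports phosphorylation of biotinylated GST-cJun 1-79 at Ser73 with 10 µM ATP; % is scaled to controls: 0 for no effect and ±100 for the full control effect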
How it was run: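 HepG2 lysate (IL-1b/TNFa pre-activated) + biotin-GST-cJun 1-79 + anti-pSer73 cJun; cpd titration, 15 min RT; ATP 10 uM start; Tris pH 7.6, MgCl2, DTT, vanadate; beads in EDTA buffer; AlphaScreen.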

[7] = target: 3',5'-cyclic-AMP phosphodiesterase 4B (Homo sapiens) (UniProt Q07343); assay: qHTS Assay for Inhibitors of PDE-IV (AID 607; active = well fitted activation curve with a large enough effect in the main read-out, with a control signal flat, not every such curve was filed as active; also: % of control where 0% means no effect); details: HEK293 ACTOne CNG channel cells, membrane potential fluorescence; series mostly up to 22.9 µM
Chain of 3',5'-cyclic-AMP phosphodiesterase 4B (Homo sapiens) (Q07343 whole entry, looked up): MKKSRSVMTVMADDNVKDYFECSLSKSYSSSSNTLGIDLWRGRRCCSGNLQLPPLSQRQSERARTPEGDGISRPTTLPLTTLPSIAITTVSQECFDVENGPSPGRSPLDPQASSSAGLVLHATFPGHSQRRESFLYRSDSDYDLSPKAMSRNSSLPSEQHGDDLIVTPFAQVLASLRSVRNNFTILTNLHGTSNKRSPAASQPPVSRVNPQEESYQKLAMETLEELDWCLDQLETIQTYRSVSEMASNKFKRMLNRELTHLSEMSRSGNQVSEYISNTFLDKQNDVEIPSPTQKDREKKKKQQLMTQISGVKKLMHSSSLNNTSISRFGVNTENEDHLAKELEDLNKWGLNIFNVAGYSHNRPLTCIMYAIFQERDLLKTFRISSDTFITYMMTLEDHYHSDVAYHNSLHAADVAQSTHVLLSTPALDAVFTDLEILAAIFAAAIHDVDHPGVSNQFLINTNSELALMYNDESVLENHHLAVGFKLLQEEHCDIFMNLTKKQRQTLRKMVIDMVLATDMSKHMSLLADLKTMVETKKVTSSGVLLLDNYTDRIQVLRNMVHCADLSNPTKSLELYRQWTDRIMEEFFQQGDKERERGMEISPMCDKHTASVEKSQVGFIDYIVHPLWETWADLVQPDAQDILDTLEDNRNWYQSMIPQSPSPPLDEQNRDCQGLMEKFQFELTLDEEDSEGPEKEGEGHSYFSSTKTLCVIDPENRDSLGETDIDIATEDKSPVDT
How it was run: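 ACTOne HEK293 cells carry a modified cAMP-gated CNG channel and express endogenous PDE4; plated 1000 cells/well, compounds up to 22.9 uM final. Membrane-potential dye fluorescence (ex 535/em 590) was read; parental cells received 10 uM forskolin + 100 uM RO 20-1724.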

[8] = target: Cytochrome P450 2C9 (Homo sapiens) (UniProt P11712); assay: qHTS Assay for Inhibitors and Substrates of Cytochrome P450 2C9 (AID 883; active = well fitted curve in the direction sought with a large enough effect; an effect the other way counts as inactive or inconclusive; also: potency is read from the fitted curve at half-maximal effect; nearly all actives have a fitted effect of over 60% in size); details: recombinant CYP2C9, luciferin-H luminescence, 60 min; series mostly up to 11.4 µM
Chain of Cytochrome P450 2C9 (Homo sapiens) (P11712 whole entry, looked up): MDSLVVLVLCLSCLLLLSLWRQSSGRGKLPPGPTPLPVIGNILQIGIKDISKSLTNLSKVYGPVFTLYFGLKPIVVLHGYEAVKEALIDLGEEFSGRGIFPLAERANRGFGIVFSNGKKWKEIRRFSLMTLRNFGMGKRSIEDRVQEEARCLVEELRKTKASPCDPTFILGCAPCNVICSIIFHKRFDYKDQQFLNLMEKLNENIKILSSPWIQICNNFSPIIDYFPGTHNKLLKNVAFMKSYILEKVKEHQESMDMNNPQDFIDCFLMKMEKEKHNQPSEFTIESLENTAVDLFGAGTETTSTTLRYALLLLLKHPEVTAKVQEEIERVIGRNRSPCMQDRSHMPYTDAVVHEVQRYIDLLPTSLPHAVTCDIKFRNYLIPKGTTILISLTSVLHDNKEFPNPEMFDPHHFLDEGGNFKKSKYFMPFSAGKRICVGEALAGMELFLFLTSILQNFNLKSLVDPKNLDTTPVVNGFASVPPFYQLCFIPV
How it was run: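 Human CYP2C9 (10nM) with Luciferin-H at 100uM (its KM) in 25mM KPO4; compound preincubated 10 min at 37C, then NADPH regeneration for 60 min at 37C. Luciferin read by luminescence after detection reagent; normalized to 57uM sulphaphenazole as full inhibition.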

[9] = target: Cytochrome P450 3A4 (Homo sapiens) (UniProt P08684); assay: qHTS Assay for Activators of Cytochrome P450 3A4 (AID 885; active = well fitted curve in the direction sought with a large enough effect; an effect the other way counts as inactive or inconclusive; also: nearly all actives have a fitted effect of over 65% in size); details: recombinant CYP3A4, Luciferin-PPXE luminescence, 60 min; series mostly up to 11.4 µM
Chain of Cytochrome P450 3A4 (Homo sapiens) (P08684 whole entry, looked up): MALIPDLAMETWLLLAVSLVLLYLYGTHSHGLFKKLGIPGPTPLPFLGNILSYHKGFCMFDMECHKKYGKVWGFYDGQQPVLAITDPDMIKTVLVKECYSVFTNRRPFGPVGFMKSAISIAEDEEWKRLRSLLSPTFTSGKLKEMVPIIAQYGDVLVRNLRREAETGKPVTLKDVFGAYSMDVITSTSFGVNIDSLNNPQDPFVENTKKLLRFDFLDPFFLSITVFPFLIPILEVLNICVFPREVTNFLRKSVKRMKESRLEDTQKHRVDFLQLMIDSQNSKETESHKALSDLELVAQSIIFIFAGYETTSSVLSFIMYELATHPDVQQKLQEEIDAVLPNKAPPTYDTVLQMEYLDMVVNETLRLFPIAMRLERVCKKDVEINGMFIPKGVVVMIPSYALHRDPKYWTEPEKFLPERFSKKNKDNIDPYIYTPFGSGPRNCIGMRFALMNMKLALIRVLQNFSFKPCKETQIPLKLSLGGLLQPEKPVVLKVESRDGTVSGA
How it was run: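 CYP3A4 activity: Luciferin-PPXE O-dealkylation, 25uM substrate, 200mM KPO4, RT throughout. Read-out is luciferase luminescence; higher values reflect activation.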

[10] = qHTS Assay for Identification of Small Molecule Agonists for Hypoxia Response Element Signaling Pathway (AID 914; active = well fitted activation curve with a large enough effect in the signal ratio, with a control signal flat, not every such curve was filed as active; the % refers to the signal ratio; also: % of control where 0% means no effect); details: ME-180 (cervical carcinoma) HRE-bla reporter, beta-lactamase ratio, CoCl2, 17 h; activation: hits give high values
How it was run: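 Cells were plated overnight, pin-dosed with compound in a titration series, co-stimulated with EC50 CoCl2 and incubated 17 hours at 37 degrees Celsius. CCF4 substrate was then loaded, and AC50 values came from the 460nm/530nm ratio.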

[11] = target: Cytochrome P450 2C19 (Homo sapiens) (UniProt P33261); assay: qHTS Assay for Inhibitors and Substrates of Cytochrome P450 2C19 (AID 899; active = well fitted curve in the direction sought with a large enough effect; an effect the other way counts as inactive or inconclusive; also: potency is read from the fitted curve at half-maximal effect; nearly all actives have a fitted effect of over 60% in size); details: recombinant CYP2C19, luciferin-H EGE luminescence; series mostly up to 11.4 µM
Chain of Cytochrome P450 2C19 (Homo sapiens) (P33261 whole entry, looked up): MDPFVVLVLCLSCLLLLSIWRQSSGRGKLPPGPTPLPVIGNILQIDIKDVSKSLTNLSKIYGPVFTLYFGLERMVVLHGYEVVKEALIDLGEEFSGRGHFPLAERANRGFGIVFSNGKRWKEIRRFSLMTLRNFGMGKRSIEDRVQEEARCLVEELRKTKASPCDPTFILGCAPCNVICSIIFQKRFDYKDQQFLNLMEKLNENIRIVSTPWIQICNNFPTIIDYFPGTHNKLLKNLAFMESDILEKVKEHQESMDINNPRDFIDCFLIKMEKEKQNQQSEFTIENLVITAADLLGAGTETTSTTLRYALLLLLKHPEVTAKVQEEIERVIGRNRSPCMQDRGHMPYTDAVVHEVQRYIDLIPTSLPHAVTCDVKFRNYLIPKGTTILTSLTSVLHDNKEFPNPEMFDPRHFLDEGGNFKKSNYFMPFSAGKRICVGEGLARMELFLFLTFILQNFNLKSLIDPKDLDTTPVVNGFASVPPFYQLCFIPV
How it was run: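 5 nM human CYP2C19 with 10uM Luciferin-H EGE (at KM) in 50mM KPO4, compound preincubated 10 min at 37C, then NADPH regeneration for 60 min at 37C. Luciferin read by luminescence after detection reagent; normalized to 57uM ketoconazole as full inhibition.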

[12] = Confirmation and Secondary Assay for Modulators of Hemoglobin Beta Chain Splicing at IVS2 654 locus (AID 910; active = well fitted curve in the direction sought with a large enough effect; an effect the other way counts as inactive or inconclusive;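 also: HeLa cells stably carrying EGFP split by mutant beta-globin IVS2-654 intron; % of control where 0% means no effect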); details: HeLa EGFP-654 splicing reporter, GFP fluorescence, 48 h; series mostly up to 38.3 µM
How it was run: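 HeLa cells stably expressing EGFP interrupted by β-globin IVS2-654 intron, seeded overnight in Opti-MEM/2% FCS, then treated 2 days at 37 °C. Restored splicing read as total peak GFP intensity per well by laser scanning cytometry (488 nm excitation, 500–520 nm emission); 500 nM antisense PNA as control.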

[13] = Confirmation and Secondary Assay for Modulators of Hemoglobin Beta Chain Splicing at IVS2 705 locus (AID 930; active = well fitted curve in the direction sought with a large enough effect; an effect the other way counts as inactive or inconclusive;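 also: HeLa cells stably expressing the EGFP-705 splicing reporter; GFP fluorescence per well restored by corrected splicing of the IVS2-705 intron in EGFP; % of control where 0% means no effect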); details: HeLa EGFP-705 splicing reporter, GFP fluorescence, 48 h; series mostly up to 38.3 µM
How it was run: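 Splice-correction reporter: EGFP cDNA split by beta-globin intron 2 bearing the 705 mutation, stably in HeLa. Compound incubation 2 days, 37C; fluorescent objects 5-250 µm summed per well.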

[14] = target: Cytochrome P450 3A4 (Homo sapiens) (UniProt P08684); assay: qHTS Assay for Inhibitors and Substrates of Cytochrome P450 3A4 (AID 884; active = well fitted curve in the direction sought with a large enough effect; an effect the other way counts as inactive or inconclusive; also: potency is read from the fitted curve at half-maximal effect; nearly all actives have a fitted effect of over 50% in size); details: recombinant CYP3A4, Luciferin-PPXE luminescence; series mostly up to 57.1 µM
How it was run: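 Luminescent readout of luciferin produced by CYP3A4 (20 nM) dealkylation of Luciferin-PPXE, 25 uM (its KM). NADPH-driven reaction ran 60 min at RT after 10 min compound preincubation; data scaled to 57 uM ketoconazole as 100% inhibition.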

SMILES	Potency [1]	activity change, negative = inhibition [2]	activity, negative = inhibition [3]	Potency [4]	Potency [5]	Potency [6]	Potency [7]	Potency [8]	Potency [9]	activation [10]	Potency [11]	outcome [12]	outcome [13]	Potency [14]
O=C(c1[nH]o[n+](=O)c1C(=O)c1csc2ccccc12)c1csc2ccccc12	> 11.4 µM	3.39%	-7.78%	> 46 µM	> 9.22 µM	inactive	inactive	1.58 µM (active)	inactive	–	–	–	–	–
CNc1ncnc(Sc2nc(N)nc3nc[nH]c23)c1[N+](=O)[O-]	> 11.4 µM	-9.31%	21.1%	> 46 µM	> 9.22 µM	inactive	inactive	–	–	–	–	–	–	–
CC(C)(C)c1ccc(O)c(CN(Cc2cc(C(C)(C)C)ccc2O)c2ccccc2)c1	> 11.4 µM	4.11%	2.48%	> 46 µM	> 9.22 µM	inactive	inactive	–	–	12.3%	–	–	–	–
COC(=O)c1ccc(CCc2cc(O)ccc2O)cc1	> 11.4 µM	-7.43%	-16.8%	> 46 µM	> 9.22 µM	inactive	inactive	–	inactive	–	3.16 µM (active)	–	–	–
Oc1cc(O)c2c(c1)O[C@H](c1ccc(O)c(O)c1)[C@@H](O)[C@@H]2c1c(O)cc(O)c2c1O[C@@H](c1ccc(O)c(O)c1)[C@H](O)C2	> 11.4 µM	16.5%	-2.56%	> 46 µM	> 9.22 µM	inactive	inactive	–	–	–	–	–	–	–
CN(C)CC[C@@H](C(=O)C(C)(C)C)c1ccccn1	> 11.4 µM	2.04%	1.4%	> 46 µM	> 9.22 µM	inactive	inactive	–	–	–	–	–	–	–
O=c1cnc2cnc(N3CCNCC3)nc2n1CCc1ccccc1	> 11.4 µM	-5.27%	-12.8%	> 9.22 µM	> 46 µM	inactive	inactive	–	inactive	–	–	–	–	–
COc1ccc(C(=O)N2CCC3(CC2)CCN(c2ccccn2)CC3)cc1	> 11.4 µM	-1.45%	-10.1%	–	> 46 µM	inactive	inactive	–	–	–	–	–	–	–
COc1ccc(CNc2nc(-c3ccccc3OC)nc3ccccc23)c(OC)c1	> 11.4 µM	-13.6%	16.1%	> 46 µM	> 46 µM	inactive	inactive	–	–	–	–	inactive	inactive	–
Clc1ccc(CSCc2ccc(Cl)cc2Cl)c(Cl)c1	> 11.4 µM	-7.04%	1.58%	–	> 9.22 µM	inactive	inactive	–	–	–	–	–	–	–
CN(C)Cc1cc(C(F)(F)F)ccc1C(O)(c1ccccc1)c1ccccc1	> 11.4 µM	19.8%	9.65%	> 46 µM	> 9.22 µM	inactive	inactive	–	inactive	25.7%	–	–	–	0.794 µM (active)
Cc1ccc(-c2nnc(-c3ccc4ccccc4c3)o2)cc1	> 11.4 µM	13.5%	14.3%	> 46 µM	> 9.22 µM	inactive	inactive	–	inactive	–	–	–	–	–
